From PubChem BioAssay (EPA / NIEHS)
Results filed as inconclusive are left out. Active and inactive are the calls of the source. The calls were made as follows: active = hit-call score of the fitted dose curve at least 0.9, where 1 is the maximum; inconclusive = response in the unintended direction; inactive = score below 0.9.

Target: Nuclear receptor subfamily 1 group I member 3 (Homo sapiens) (UniProt Q14994)
Assay: ATG_CAR_TRANS: Attagene TRANS-FACTORIAL HepG2 Assay for human Constitutive Androstane Receptor (CAR) (AID 2282969);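 also: activators raise reporter mRNA above DMSO so AC50 marks induction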
Details: HepG2 Attagene TRANS-FACTORIAL CAR reporter
Protocol: ATG_TRANS is a cell-based, multiplexed-readout assay that uses HepG2, a human liver cell line, with measurements taken at 24 hours after chemical dosing in a 24-well plate.ATG_CAR_TRANS is one of 30 assay component(s) measured or calculated from the ATG_TRANS assay. It is designed to make measurements of mRNA induction, a form of inducible reporter, as detected with fluorescence intensity signals by Reverse transcription polymerase chain reaction (RT-PCR) and Capillary electrophoresis technology.Data from the assay component ATG_CAR_TRANS was analyzed into 1 assay endpoint. This assay endpoint, ATG_CAR_TRANS, was analyzed in the positive analysis fitting direction relative to DMSO as the negative control and baseline of activity. Using a type of inducible reporter, measures of mRNA for gain-of-signal activity can be used to understand the reporter gene at the transcription factor-level as they relate to the gene NR1I3. Furthermore, this assay endpoint can be referred to as a primary readout, because this assay has produced multiple assay endpoints where this one serves a reporter gene function. To generalize the intended target to other relatable targets, this assay endpoint is annotated to the nuclear receptor intended target family, where the subfamily is non-steroidal.
Human liver HepG2 cells are transiently transfected with multiple reporter transcription units (MRTUs) in 6-well plates using FuGene 6 reagent (Roche; 3 ml FuGene/1 mg DNA). The MRTU constructs are regulated by a cis-regulating element (promoter). […] A major difference between the CIS and TRANS system is that in CIS activities of endogenous TFs are measured, whereas the TRANS assay evaluates changes in activities of exogenous, chimeric NR-Gal4 proteins. […] At the end of 24 hour incubation, total RNA was isolated using TriZol reagent (Invitrogen). The isolated RNA is then reverse-transcribed using oligo(dT) primer and Mo-MLV reverse transcriptase (Invitrogen) with DNAse I (Ambion) treatment for 30 min. The one-tenth of the produced cDNA was amplified by PCR using Taq DNA polymerase (Invitrogen) and two reporter sequence-specific primers. The PCR products were fluorescently labeled by primer extension with 6-arboxyfluorescein (6-FAM) 5'-labeled reporter sequence-specific primer (2 min at 95 C, 20 s at 68 C and 10 min at 72 C) and these products were digested with 5U of HpaI (New England Biolabs) for 2h at 37 C. The fragments were purified using Qiaquick PCR columns (Qiagen), analyzed on an ABI 3130xL genetic analyzer (Applied Biosystems) with peak positions identified by using a set of X-rhodamine (ROX)-labeled MapMarker1000 molecular weight standards (BioVentures). The raw capillary electrophoresis data was processed using Attagraph software (Attagene).

Nuclear receptor subfamily 1 group I member 3 (Homo sapiens), sequence (Q14994 whole entry, looked up): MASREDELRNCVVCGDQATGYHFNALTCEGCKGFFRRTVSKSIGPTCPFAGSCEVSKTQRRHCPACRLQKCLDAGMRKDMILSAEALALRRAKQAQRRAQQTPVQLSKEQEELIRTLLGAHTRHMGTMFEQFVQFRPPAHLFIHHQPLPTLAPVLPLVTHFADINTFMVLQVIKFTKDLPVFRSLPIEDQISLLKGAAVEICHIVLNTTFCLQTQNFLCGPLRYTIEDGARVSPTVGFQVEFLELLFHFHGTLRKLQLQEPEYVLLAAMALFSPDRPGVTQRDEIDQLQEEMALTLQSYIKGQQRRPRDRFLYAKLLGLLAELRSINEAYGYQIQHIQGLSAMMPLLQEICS

| SMILES | outcome |
| --- | --- |
| CCCCCCCCCCCCCO | inactive |
| Nc1ccccc1N | inactive |
| CCCCC(CC)COC(=O)CC(C(=O)OCC(CC)CCCC)S(=O)(=O)O (stereo not given) | inactive |
| CN[C@H]1CC[C@@H](c2ccc(Cl)c(Cl)c2)c2ccc(S(N)(=O)=O)cc21 | inactive |
| Nc1ccc2c(c1)C(=O)c1ccccc1C2=O | inactive |
| O=c1c(O)c(-c2ccc(O)c(O)c2)oc2cc(O)cc(O)c12 | inactive |
| FC(F)(F)C(F)(F)C(F)(F)C(F)(F)C(F)(F)C(F)(F)CCI | inactive |
| COc1cc(S(=O)(=O)O)c(C)cc1N=Nc1c(O)ccc2cc(S(=O)(=O)O)ccc12 | inactive |
| CCOc1ccc2c(c1)C(C)=CC(C)(C)N2 | inactive |
| Cc1ccc(C)c(C)c1 | inactive |
| Cc1ccc(C)c(O)c1C | inactive |
| COc1ccc(C)cc1N | inactive |
| NCC1(Cc2noc(=O)[nH]2)CCCCC1 | inactive |
| C[Si]1(C)O[Si](C)(C)O[Si](C)(C)O[Si](C)(C)O1 | inactive |
| Cc1cc(NC(=O)C(=O)O)cc(C)c1Oc1ccc(O)c2c1CCC2 | inactive |
| CC1(C)NC(=O)NC1=O | inactive |
| CCNc1cccc(C)c1 | inactive |
| O=C(OCCCCCOC(=O)c1ccccc1)c1ccccc1 | inactive |
| Cc1ccc(C(C)C)c(O)c1 | inactive |
| CCCCc1ccc2c(n1)[C@@H](c1ccc(OC)cc1C[C@H](C)C(=O)O)[C@H](C(=O)O)[C@H]2c1ccc2c(c1)OCO2 | inactive |
| CCCCCCC(=O)OCC | inactive |
| Oc1ccc2c(c1)OC[C@@H](N1CCC(O)(c3ccc(F)cc3)CC1)[C@H]2O | inactive |
| Oc1ccc2ccccc2c1N=Nc1ccccc1 | inactive |
| Cc1cccc([N+](=O)[O-])c1C | inactive |
| COc1cc(C=O)ccc1O | inactive |
